Results published in PubChem BioAssay (NCI).
The panel holds about 83,000 compounds, 20% with a hit somewhere; the sample as a whole holds those more often.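 Note: values are percent growth. 100 is the growth of untreated cells, values between 100 and 0 indicate rising inhibition; between -100 and 0 indicates cell death.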 Unmarked numbers belong to inactive results. Active and inactive are the calls of the source. How the source made its calls: active means growth percent below 10; inactive means the rest.

Tests used:
Assay in all cases: NCI-60 one-dose screen, 48 h (100 = growth as untreated, 0 = no growth, -100 = all killed)
Settings in all cases: 10 µM unless noted
SR leukemia = tested on: SR leukemia
RPMI-8226 leukemia = tested on: RPMI-8226 leukemia
OVCAR-8 ovarian = tested on: OVCAR-8 ovarian
OVCAR-5 ovarian = tested on: OVCAR-5 ovarian
OVCAR-4 ovarian = tested on: OVCAR-4 ovarian
SK-OV-3 ovarian = tested on: SK-OV-3 ovarian
IGROV1 ovarian = tested on: IGROV1 ovarian
OVCAR-3 ovarian = tested on: OVCAR-3 ovarian
HS 578T breast = tested on: HS 578T breast
NCI/ADR-RES ovarian = tested on: NCI/ADR-RES ovarian

SMILES	growth (SR leukemia)	growth (RPMI-8226 leukemia)	growth (OVCAR-8 ovarian)	growth (OVCAR-5 ovarian)	growth (OVCAR-4 ovarian)	growth (SK-OV-3 ovarian)	growth (IGROV1 ovarian)	growth (OVCAR-3 ovarian)	growth (HS 578T breast)	growth (NCI/ADR-RES ovarian)
Cc1ccccc1NC(=O)c1cccc(NC(=O)CCl)c1	16.4%	26%	46.3%	70.4%	73.7%	81.3%	29.5%	49%	78%	38.9%
O=C(N/N=C/c1ccc(Br)o1)c1[nH]c2ccc(Br)cc2c1-c1ccccc1	5.02% (active)	10.6%	-35.9% (active)	-21.8% (active)	-17.2% (active)	22%	5.42% (active)	-28.6% (active)	-4.62% (active)	-41.6% (active)
COc1ccc2[nH]c(=O)c(CSc3ccccc3Nc3nccc(-c4ccc(Cl)cc4)n3)cc2c1	-1.58% (active)	30.4%	39.5%	84.7%	38.3%	57.7%	55.9%	39.8%		34.4%
NS(=O)(=O)c1ccc(Nc2nc(N/N=C/c3cc(Br)c(O)c(Br)c3)nc(Nc3ccccc3)n2)cc1	-12.1% (active)	79.4%	57.7%	106%	71.2%	99.7%	59.5%	20.2%	-8.25% (active)	98%
CCOC(=O)/C(F)=C/C1CC1CCc1ccc(OCC)cc1 (configuration not stated)	78.6%	99.3%	101%	108%	94.8%	75.3%	92.5%	103%	94.5%	101%
COc1cc(C2CC(c3ccc(Cl)cc3)=Nc3c(N)nc(N)nc3N2)ccc1Oc1nc(Nc2ccc(F)cc2)nc(N(C)C)n1 (configuration not stated)	-47.5% (active)	15%	65%	96.6%	29%	79.3%	34%	65%		41.4%
O=C(N/N=C/c1ccc(B(O)O)s1)c1[nH]c2ccc(Br)cc2c1-c1ccccc1	-22.6% (active)	0.974% (active)	-28.3% (active)	-97.6% (active)	-63.6% (active)	-86.7% (active)	-74.8% (active)	-47.1% (active)	-25.7% (active)	-33.9% (active)
COc1ccc2[nH]cc(-c3cc(N)n4nc(-c5c[nH]c6ccccc56)cc4n3)c2c1	11.1%	-11.5% (active)	-43.9% (active)	7.37% (active)	30.9%	3.49% (active)	16%	14.6%	37.2%	27.7%
Fc1ccc(N2CC(Cn3c(C(F)(F)F)cc4c(Cl)ncnc43)C2)c(F)c1	-60.9% (active)	24.2%	-87.6% (active)	107%	-27.1% (active)	100%	-95.7% (active)	-66.2% (active)		11.4%
C/C(=N/O)c1ccc(NC(=O)CSc2nnc(-c3ccc(-c4nc5ccc(Cl)cc5[nH]4)cc3)o2)cc1	12.3%	18.2%	-31.7% (active)	55.3%	14.5%	39.6%	34.5%	-5.29% (active)	-13.3% (active)	88.9%
CN1CCN(CCS(=O)(=O)Nc2cc(-c3ccc4ncnc(Nc5ccc(F)c(Cl)c5)c4c3)cnc2Cl)CC1	-45.4% (active)	75.2%	22.4%	16%	32.3%	3.06% (active)	-34.8% (active)	-31.7% (active)	-23.3% (active)	78.4%
COc1ccc(-c2nnc3c(/C=C/c4ccc(Br)cc4)nc4ccccc4n23)cc1	-19.4% (active)	21.2%	46.1%	79.7%	52.9%	112%	47.8%	15.1%	81.6%	67.5%
Cn1cc(-c2cc(N)n3nc(-c4c[nH]c5ccccc45)cc3n2)c2ccccc21	12.1%	-3.23% (active)	-83% (active)	-79% (active)	-34.7% (active)	-95.1% (active)	-79.8% (active)	-79.4% (active)	-23.7% (active)	-40.6% (active)
